ERG-DNA inh: ERG Ets/DNA interaction inhibition. fluorescence polarization, His-ERG Ets domain / labelled DNA. AID 624246. 0.028% of 370,000 active. P11308. Potency, µM (titrated, usually from 76.9 µM), inactives show top-dose FP activity, negative = inhibition, usual class: inhibitors; active means well fitted inhibition curve with a large enough effect in the polarisation, with a control signal flat; inconclusive means small, poorly fitted or top-dose-only effect, or effect the other way, or a change in a side signal; inactive means no such curve, though single readings can be large or run the other way; the % refers to the polarisation;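 further: polarization taken with two DNA probes labelled with fluorescein and Texas red; % of control where 0% means no effect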
Target sequence (P11308 whole entry, looked up, the tested form may be a part): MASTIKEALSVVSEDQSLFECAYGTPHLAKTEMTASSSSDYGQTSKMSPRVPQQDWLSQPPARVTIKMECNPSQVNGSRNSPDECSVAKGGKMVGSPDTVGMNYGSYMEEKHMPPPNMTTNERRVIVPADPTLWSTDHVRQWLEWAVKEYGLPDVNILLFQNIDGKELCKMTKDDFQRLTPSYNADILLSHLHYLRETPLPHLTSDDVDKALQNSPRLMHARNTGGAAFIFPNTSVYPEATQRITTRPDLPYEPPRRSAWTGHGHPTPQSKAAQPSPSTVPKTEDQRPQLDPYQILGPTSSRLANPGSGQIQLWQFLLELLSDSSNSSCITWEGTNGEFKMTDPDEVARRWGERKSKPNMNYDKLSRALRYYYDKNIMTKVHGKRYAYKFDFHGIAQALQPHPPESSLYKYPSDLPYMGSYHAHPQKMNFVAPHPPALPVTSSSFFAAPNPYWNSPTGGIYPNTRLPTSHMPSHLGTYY
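His-tagged ERG Ets domain (1 uM in the protein solution; 300mM KCl, 50mM Tris-HCl, 1mM EDTA, 1mM DTT, pH 7.5) received compound, then a probe mix of 5 nM fluorescein-DNA and 100nM Texas-615-DNA. Fluorescence polarization was read for both dyes.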
TDP43 rescue: rescues yeast growth from TDP-43 toxicity; TDP-43 expressing yeast growth rescue, BacTiter-Glo, 24 h; Potency, µM (series often up to 46.1 µM), for inactives: at the highest dose growth rescue (activation), actives largely listed as activators; 1.8% of 410,000 active; further: % of control where 0% means no effect; nearly all actives have a fitted effect of over 50% in size
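Luminescence from BacTiter-Glo reports growth of TDP-43-expressing yeast after 24 hr at 30 deg C with compound. Cells were raffinose-pregrown to mid-log, then seeded in galactose medium at OD600=0.02.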
Abeta rescue: A-beta toxicity reversal in yeast; yeast expressing A-beta42, growth rescue, OD600, 48 h; response scale: 0% DMSO, 100% iron-clioquinol control; Potency, µM (highest dose often 46.1 µM), actives largely listed as activators; 0.063% of 410,000 active; AID 1347071; further: nearly all actives have a fitted effect of over 55% in size
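Yeast A-beta toxicity model in growth medium with pinned compounds, 48 h at 30 C; growth read as absorbance at 600 nm. Normalized to FeCl3/clioquinol equimolar mix (positive) and DMSO (negative).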
FUS suppressor: rescues growth of FUS-expressing yeast | 0.24% of 390,000 active | AID 1347120 | Potency, µM (doses to about 76.6 µM), usual class: activators | S. cerevisiae FUS-expressing, growth rescue, OD600, 24 h;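 further: plate controls were DMSO vehicle for no effect and reference control for full effect; nearly all actives have a fitted effect of over 55% in size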
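Read-out: OD at 600 nm after 24hr at 30C, reporting rescue of FUS-induced yeast toxicity. Cells at OD 0.005 in galactose (2%) minimal medium; compounds tested in a dilution series; CP55940 titration from 92uM final as control.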
Mito fusion act: blocks mitochondrial division or promotes mitochondrial fusion. S. cerevisiae fusion-defective mutant growth rescue, CellTiterGlo 48 h. Potency, µM (top dose mostly 46.1 µM), for the others: at the top dose growth rescue (activation), most hits filed as activators. 0.23% of 320,000 active. AID 485298; further: % of control where 0% means no effect; nearly all actives have a fitted effect of over 45% in size
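Luminescent cell viability in 1536-well qHTS format served as the measure of rescued growth in ts fusion-mutant S. cerevisiae cultured on non-fermentable YPEG for 48 hours at 37C.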
aSyn rescue: rescues yeast growth from alpha-synuclein toxicity | Yeast expressing alpha-synuclein, growth rescue, BacTiter-Glo, 24 h | Potency, µM (series often up to 46.1 µM), without a hit: at the highest dose growth rescue (activation), hits mostly activators | 0.14% of 370,000 active; further: % of control where 0% means no effect; nearly all actives have a fitted effect of over 65% in size
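Rescue of yeast growth: cells expressing toxic alpha-synuclein, induced in galactose at OD600 0.02, incubated with compound 24 h at 30 C. ATP luminescence quantified growth; inhibitors of toxicity appear as activators.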
* marks the source's active call; other numbers are inactive results; i = inactive; ? = inconclusive; / = no result shown; ! = not confirmed by another sample; [ ] = dose if it differs, or a comment. The list is not random: actives were taken first. Their share in the collection is about 2.2%. Unless noted, the call rests on the fitted dose curve; in most records, active means well fitted curve in the direction sought with a large enough effect; inconclusive means small, poorly fitted or top-dose-only effect, or another doubt; inactive means no such curve, though single readings can be large; an effect the other way counts as inactive or inconclusive. Potency means the concentration at half of the fitted maximal effect.

SMILES | ERG-DNA inh | TDP43 rescue | Abeta rescue | FUS suppressor | Mito fusion act | aSyn rescue
c1ccc(-c2onc3cc4c(cc23)OCCO4)cc1 | 5.8% | 35.5µM* | i | i | 1.2% | -0.8%
Cc1nc(C)c(-c2csc(Nc3ccccn3)n2)s1 | -2.5% | 35.5µM* | ? | i | -4.9% | -20.6%
CC(C)(C)SCCNC(=O)CN(c1ccc(F)cc1)S(C)(=O)=O | 2.7% | -12.8% | i | i | 6.31µM* | -5.7%
CC(C)c1ccc(S(=O)(=O)NCc2ccc3c(c2)OCO3)cc1 | 1.6% | 11.2µM* | i | i | 9.2% | 14.8%
COc1ccccc1N(O)C1CC(=O)N(c2ccc(Br)cc2)C1=O (centres undefined) | -10.0% | 28.2µM* | i | ? | -2.4% | -9.9%
COC(=O)c1sc(NC(=O)COc2ccccc2C)nc1C | 7.5% | 8.1% | i | i | 2.6% | -4.5%
COc1ccc(C2C=C(c3ccccc3)Nc3nc(NS(=O)(=O)c4ccccc4)nn32)cc1 (centres undefined) | -5.0% | 0.9%[9.22 µM] | i | i | / | /
COc1ccc(NCc2ccc([N+](=O)[O-])s2)c(OC)c1 | -3.3% | 10µM* | i | / | 7.5% | 17.5%
COc1ccc(C(=O)O/N=C(\N)c2ccccc2)cc1OC | 3.9% | ? | i | i | ? | -25.0%
Cc1ccccc1Nc1nc2ccccc2s1 | -12.1% | 20µM* | i | / | 9.7% | -1.5%
CCCNC(=O)NC(=O)CSc1cccc(C(F)(F)F)c1 | 11.9% | 17.8µM* | i | i | -22.5% | 4.4%
Cc1cc(C)c(CN2CCN(CCCn3cnc(C(=O)Nc4ccc(C)c(C)c4)n3)CC2)c(C)c1 | -17.1% | 11.9% | i | i | / | -20.5%
Cc1ccc(-n2c(=O)[nH]c3sc4c(c3c2=O)CCNC4)cc1C | 9.0% | 19.7% | i | i | / | /
Cc1ccc(CNC(=O)CCCn2c(=O)c3ccccc3n(CC(=O)C(C)(C)C)c2=O)cc1 | 0.6% | ? | i | i | / | /
Nc1nc(SCC(=O)N2N=C3/C(=C\c4ccco4)CCCC3C2c2ccco2)n[nH]1 (centres undefined) | 2.2% | -8.0% | i | 31.6µM* | / | 9.5%
N/C(=N\OC(=O)Cc1cccs1)c1cccc([N+](=O)[O-])c1 | 6.2% | 11.2µM* | i | i | 1.1% | 27.5%
COc1ccc(/C=C/C(=O)c2ccccn2)cc1 | 16.1% | -1.0%[9.22 µM] | i | i | 11.1% | -8.5%
Cc1ccc2nc3ccc(N4CCCCCCC4)nn3c(=O)c2c1 | -4.5% | 22.4µM* | i | i | 2.4% | -10.1%
CC1CCN(S(=O)(=O)c2ccc3c(c2)CC(C)N3C(=O)C2CCC2)CC1 (centres undefined) | 2.8% | 17.8µM* | / | ? | ? | 12.2%
CCOc1ccc2c(c1)-c1c(ssc1=S)C(C)(C)N2C(=O)CSC1=NCCS1 | -10.0% | 18.4% | i | i | ? | -0.6%
COc1ccc(/C=C2\NC(=S)N(CC3CCCO3)C2=O)c(OC)c1 (centres undefined) | / | ? | i | i | 3.5% | 3.5%
c1ccc(-c2ccc(CNc3nc(-c4ccccn4)nnc3-c3ccccc3)cc2)cc1 | / | / | / | 20µM* | / | /
O=C(CCCc1ccccc1)Nc1nccs1 | 5.3% | 11.2µM* | i | i | / | 8.3%
Cc1ccc(N(CC(=O)N2CCN(c3ccc(Cl)cc3)CC2)S(=O)(=O)c2c(C)noc2C)cc1 | -3.2% | 26.0% | ? | i | / | /
COc1ccccc1N1CCN(C(=O)c2oc3ccccc3c2N)CC1 | -2.3% | 12.6µM* | i | i | / | /
SMILES | ERG-DNA inh | TDP43 rescue | Abeta rescue | FUS suppressor | Mito fusion act | aSyn rescue
CC12C=CC(=O)C=C1CCC1C2C(O)CC2(C)C1CCC2(O)C(=O)CO (centres undefined) | -8.5% | 8.3% | i | i | / | 4.8%
Cc1ccc2c(c1)c1c(c(=O)n(Cc3ccccc3)c(=O)n1Cc1cccc(F)c1)n2C | -0.5% | 25.9% | i | i | / | /
O=C1[C@@H]2[C@@H](CN3CN(c4ccccc4)N=C(c4ccccc4)[C@@]23c2ccccc2)C(=O)N1c1ccccc1 | / | ? | i | / | / | -62.4%
CSCC(=O)N1CCCC(CO)(Cc2ccccc2C)C1 (centres undefined) | 1.8% | -16.0% | i | i | 22.4µM* | -3.9%
O=C(OC1CCOC1=O)c1cc(-c2cccs2)nc2ccccc12 (centres undefined) | -9.4% | 25.1µM* | i | i | 20.9% | 0.2%
Oc1c(Br)cc(Br)cc1CNc1ccc(F)cc1 | 0.0% | -92.9% | i | i | -0.2% | -26.1%
Cc1cc(C)c2nc(N3CCCN(C(=O)c4ccco4)CC3)c(C#N)cc2c1 | -9.0% | 17.8µM* | i | i | 7.9% | /
CC(Oc1ccccc1)C(=O)NNC(=O)c1ccccn1 (centres undefined) | / | ? | ? | / | 6.4% | 22.4%
COC(=O)c1ccc2nc(-c3ccc(F)cc3)c(Cc3cccc(F)c3)n2c1 | / | 23.8% | i | i | / | -0.4%
COc1ccc(S(=O)(=O)N2CCC(C(N)=O)(N3CCCCC3)CC2)cc1 | 6.2% | 6.8% | i | i | 1.0% | -1.3%
CSc1ccc(S(=O)(=O)NCc2ccccc2C)cc1 | 8.6% | 14.1µM* | i | i | 10.2% | 5.9%
C=CCN(C(=O)[C@@H](C)[C@@H](O)c1ccc(C(C)=O)cc1)c1ccccc1 | / | / | / | i | / | /
O=C(NC1=NCCS1)c1cc(-c2cccc(Br)c2)nc2ccccc12 | ? | 22.4µM* | i | / | 22.9% | -23.8%
CSc1ccc(CCNC(=O)CCc2c(C)nc3c(c(C)nn3-c3ccc(C)c(C)c3)c2C)cc1 | -2.3% | 2.9% | i | i | / | /
CNC(=O)COC(=O)/C=C/c1ccco1 | 7.7% | 0.0% | i | i | -5.0% | -22.4%
c1cncc(-c2nnc(SCc3cccc4ccccc34)o2)c1 | -7.9% | 15.8µM* | i | i | 15.5% | 10.0%
O=C(OCC(=O)c1c[nH]c2ccccc12)c1cncc(Br)c1 | -2.2% | 11.2µM* | i | i | / | -4.8%[1.84 µM]
COc1ccc(Nc2c3c(nc4ccc(NC(=O)c5cc(Cl)ccc5OC)cc24)CCCC3)cc1OC | -1.2% | -2.6% | i | ? | / | /

Assay outcomes: PubChem BioAssay, National Center for Advancing Translational Sciences (NCATS)
